Compound activity from PubChem BioAssay.
Hits are enriched below; roughly 6.9% of the tested compounds scored in any of these assays.
CSC inhib: blocks cancer stem cells; inhibition, % at 7.5 µM; cancer stem cell-like cells viability, luminescence; 300,000 tested, 1.1% active; AID 2717; in the data active means inhibition above about 75%; inconclusive means no clear call, values can overlap the other calls; tested in HMLE shEcad cells
Mdm2-MdmX inh: disrupts the human Mdm2-MdmX interaction; O15151+Q00987; SaOS-2 split-luciferase Mdm2/MdmX complementation, luminescence; inhibition, % at 8 µM; 330,000 tested, 3% active;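 active means inhibition of at least 50% at 8 µM in the primary screen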
Target sequence (O15151 whole entry, looked up): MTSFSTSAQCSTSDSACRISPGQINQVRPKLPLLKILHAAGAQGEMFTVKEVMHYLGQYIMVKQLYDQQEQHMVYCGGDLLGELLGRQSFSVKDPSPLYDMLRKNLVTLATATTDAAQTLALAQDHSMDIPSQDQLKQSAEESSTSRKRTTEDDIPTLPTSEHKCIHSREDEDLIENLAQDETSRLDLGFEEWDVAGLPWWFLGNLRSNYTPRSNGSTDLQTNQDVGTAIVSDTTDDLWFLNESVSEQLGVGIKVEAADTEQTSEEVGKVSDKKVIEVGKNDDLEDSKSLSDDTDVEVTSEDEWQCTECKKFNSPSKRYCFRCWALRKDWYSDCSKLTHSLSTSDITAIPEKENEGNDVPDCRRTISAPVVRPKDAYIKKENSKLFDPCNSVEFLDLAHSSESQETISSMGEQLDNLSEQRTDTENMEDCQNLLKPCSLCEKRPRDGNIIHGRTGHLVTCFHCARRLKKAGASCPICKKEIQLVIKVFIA
Target sequence (Q00987 whole entry, looked up): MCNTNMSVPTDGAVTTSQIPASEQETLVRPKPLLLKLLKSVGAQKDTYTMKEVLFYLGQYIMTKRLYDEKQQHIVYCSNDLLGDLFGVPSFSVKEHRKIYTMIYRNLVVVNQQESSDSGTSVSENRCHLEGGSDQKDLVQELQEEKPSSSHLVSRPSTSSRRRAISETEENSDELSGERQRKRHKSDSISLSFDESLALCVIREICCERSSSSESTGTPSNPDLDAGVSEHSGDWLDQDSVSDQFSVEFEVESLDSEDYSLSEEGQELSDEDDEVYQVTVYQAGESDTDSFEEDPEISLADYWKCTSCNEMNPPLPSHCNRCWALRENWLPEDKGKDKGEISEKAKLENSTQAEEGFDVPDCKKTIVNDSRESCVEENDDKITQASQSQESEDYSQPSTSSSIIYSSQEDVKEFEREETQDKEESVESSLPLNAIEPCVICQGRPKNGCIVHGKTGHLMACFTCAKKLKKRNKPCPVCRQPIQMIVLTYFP
GRIN3A LBD mod: NR3A (human) ligand-binding domain modulation; NR3A LBD differential scanning fluorimetry, Tm shift; 0% = protein alone, 100% = glycine-bound protein; Tm shift relative to glycine control, % at 25 µM; 340,000 tested, 2.5% active; AID 1259313;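 active means melting temperature shift of at least 10% of the positive control shift, at one fixed dose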
Beta cell apopt: beta cell apoptosis inhibition; INS-1E cytokine-induced death, ATP luminescence, 48 h; percent of positive-control rescue, neutral wells zero; protection from apoptosis, % (no concentration beside the values); 300,000 tested, 0.8% active;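 active means Every replicate reaches about 75%, or at least half do and their mean reaches it too, limit read from the data; inconclusive means At least half of replicates reach the limit but their mean does not; inactive means Under half of replicates reach the limit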;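 further: higher means more ATP so stronger rescue from cytokine killing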
SKKanGAS inh: SKKanGAS growth inhibition; S. pyogenes SKKanGAS, kanamycin growth, BacTiter-Glo, 6 h; AID 1662; 300,000 tested, 1.3% active; inhibition, % at 7.5 µM;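 active means mean replicate score, as percent of positive control median, at least 50; inconclusive means mean below 50 but one replicate at or above 50; inactive means mean and every replicate below 50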;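 further: strain carries kanamycin resistance gene driven by streptokinase promoter and grows in 40 µg/ml kanamycin; loss of luminescence reflects streptokinase promoter inhibition or plain growth inhibition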
MPTP block: inhibitors of mitochondrial permeability transition pore | isolated mouse mitochondria, Ca2+ swelling absorbance, 30 min | 360,000 tested, 1.4% active | AID 602449 | inhibition, % at 10 µM;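 active means inhibition of 50% or more, scaled per plate between neutral and stimulator controls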
MPTP counter: mitochondrial membrane potential, counter-screen; shares compounds with MPTP block; inhibition, % at 10 µM; 5,000 tested, 78% active; isolated mitochondria, Rhodamine 123 fluorescence; in the data active means inhibition above about 22%
MPTP abs DR: MPTP inhibition, dose response swelling confirmation | isolated mitochondria swelling, absorbance | shares compounds with MPTP block | IC50, µM | 780 tested, 58% active; in the data active means IC50 below about 20 µM
MPTP counter DR: counter-screen for mitochondrial permeability transition pore inhibitors, dose response | shares compounds with MPTP block | isolated mitochondria counterscreen, fluorescence read-out | IC50, µM | 780 tested, 49% active | AID 651564; in the data active means IC50 below about 80 µM
Of the large screens only hits and unclear results are named; the others gave an inactive call (follow-up assays come after a bar, where shown).

CC(C)c1ccc(-c2cc(C(=O)N3N=C(C(F)F)CC3(O)C(F)F)c3ccccc3n2)cc1 (centres undefined)	CSC inhib 112, GRIN3A LBD mod 35, SKKanGAS inh 90, MPTP block 77 | MPTP counter 97
CC(c1ccccc1C(O)c1ccccc1)N(C)C (centres undefined)	none
S=C(NCc1ccc(Cl)cc1)NC1CCN(Cc2ccccc2)CC1	MPTP block 71 | MPTP counter 24
S=C(NCc1ccccc1)NCc1cccc(CNC(=S)NCc2ccccc2)c1	GRIN3A LBD mod 20, MPTP block 84 | MPTP counter 78
Cc1cnc(NC(=O)CSc2ccccc2)s1	none
CC(=O)c1c(O)cc(O)c(C(C)=O)c1O	SKKanGAS inh 91, MPTP block 90 (no result: Beta cell apopt) | MPTP counter 106
N#C/C(=N\Nc1ccc(Cl)cc1)C(=N)N1CCCCCC1	none
Nc1cc(=O)[nH]c(SCC(=O)Nc2ccc([N+](=O)[O-])cc2)n1	none (no result: CSC inhib, Beta cell apopt)
CC(C)(C)C(=O)Cn1c(=N)n(Cc2ccccc2Cl)c2ccccc21	MPTP block 56 (no result: CSC inhib) | MPTP counter inactive | MPTP abs DR 11 | MPTP counter DR 55
Cc1ccc(OCCN2CCN(c3ncnc4sc(C)c(C)c34)CC2)cc1	Beta cell apopt 114, MPTP block 97 | MPTP counter 90
Cc1sc2ncnc(NC3CCN(Cc4ccccc4)CC3)c2c1C	Beta cell apopt 77, MPTP block 91 | MPTP counter 71
O=S1(=O)N(Cc2ccccc2F)CCCN1Cc1c(F)cccc1Cl	none
COc1cccc(NC(=O)C(NCC(C)(C)CN(C)C)c2ccccc2)c1 (centres undefined)	none
S=C(NCc1cccnc1)Nc1ccc(Oc2ccccc2)cc1	MPTP block 69 | MPTP counter 60
Cc1sc(NC(=S)NC(=O)c2ccccc2)c(C#N)c1C	MPTP block 70 | MPTP counter 84
O=C(Nc1c(Br)cc2c(c1Br)Cc1ccccc1-2)C(Cl)Cl	none (no result: CSC inhib, Mdm2-MdmX inh, Beta cell apopt, SKKanGAS inh)
COc1ccc(C(CC(=O)O)c2ccc3c(c2)OCO3)cc1 (centres undefined)	none
COc1cc(NC(=O)c2cccc(Br)c2)nc(OC)n1	none
CCCCc1ccc(NC(=S)Nc2ccc(Cl)c(S(=O)(=O)N(C)C)c2)cc1	MPTP block 97 (no result: Mdm2-MdmX inh) | MPTP counter 76
Cc1cccc(CSCCNC(=S)Nc2ccccc2)c1	MPTP block 82 | MPTP counter 79
O=C1CCN(CCc2ccccc2)CCN1[C@H](CSc1ccccc1)Cc1ccccc1	none
COc1ccccc1NS(=O)(=O)c1cc(NC(=S)Nc2cc(C)cc(C)c2)ccc1Cl	GRIN3A LBD mod 20, MPTP block 97 | MPTP counter 94
CC(C)S(=O)(=O)C1=NSC2=NC(=O)/C(=C\c3ccc(-c4ccccc4)o3)C(=N)N21	MPTP block 106 (no result: Mdm2-MdmX inh) | MPTP counter 68
CCOC(=O)c1sc(-c2ccccc2)cc1N	none
N#Cc1ccc(NC(=S)Nc2ccccc2)cc1	MPTP block 90 | MPTP counter 92
NC(=O)c1nnn(Cc2cc(Cl)c(C(=O)c3ccc(Cl)cc3)c(Cl)c2)c1N	MPTP block 73 (no result: CSC inhib, Mdm2-MdmX inh, GRIN3A LBD mod, Beta cell apopt, SKKanGAS inh) | MPTP counter 91
COc1ccc(S(=O)(=O)Nc2ccccc2C(=O)N2CCOCC2)cc1Br	none (no result: CSC inhib)
O=C(CN(C(=O)Cn1nnc(-c2ccc(F)cc2)n1)c1cccc(F)c1)NC1CCCC1	none
CC1(C)CC(=O)C(C2C3=C(CC(C)(C)CC3=O)Oc3c(Br)cc(Br)cc32)=C(O)C1 (centres undefined)	SKKanGAS inh 56, MPTP block 82 | MPTP counter 95
CCOC(=O)C1(Cc2ccccc2C)CCCN(C(=O)c2ccc(C(C)=O)s2)C1 (centres undefined)	none (no result: CSC inhib, Mdm2-MdmX inh, GRIN3A LBD mod, Beta cell apopt, SKKanGAS inh)
COC(=O)c1sc(NC(=S)NC(=O)c2cccc(Br)c2)nc1C	MPTP block 90 | MPTP counter 49
CC(NC(=O)c1cccs1)C(S)c1ccccc1 (centres undefined)	none (no result: Mdm2-MdmX inh)
COc1ccc(S(=O)(=O)N2CCN(CC(=O)NC(Cc3ccccc3)C(C)=O)CC2)cc1 (centres undefined)	none (no result: SKKanGAS inh)
OC(COc1ccc(Br)cc1)CN1CCC(Cc2ccccc2)CC1 (centres undefined)	MPTP block 64 | MPTP counter inactive | MPTP abs DR 6.3 | MPTP counter DR 34
Cc1cc(C)nc(/N=C(\N)Nc2ccc(S(=O)(=O)O)cc2)n1	none (no result: CSC inhib, Beta cell apopt)
CCOC(=O)c1ccc(NC(=O)CCSCCc2ccccn2)cc1	none
O=[N+]([O-])c1ccc(O)c(C2CCCCC2)c1	MPTP block 88 (no result: CSC inhib, Mdm2-MdmX inh, Beta cell apopt, SKKanGAS inh) | MPTP counter 102
COc1ccc(C(=O)Nc2ccccc2-c2nnn(CC(=O)N3CCOCC3)n2)cc1	none
O=C(c1ccc(Cl)cc1)C(Cn1cncn1)C(Sc1ccccc1)c1ccccc1 (centres undefined)	none
CC(=O)Nc1ccc(/C=N/OCC(=O)Nc2ccc(C)cc2)cc1	none
N/C(=N\OC(=O)C1CC1)c1ccc([N+](=O)[O-])s1	none
CCOC(=O)c1cnc(SCC(=O)Nc2ccc(NC(C)=O)c(OC)c2)nc1N	none
CC1CCC2(CC1)NC(=O)N(CC(=O)Nc1ccc(C(N)=O)cc1)C2=O (centres undefined)	none (no result: SKKanGAS inh)
Cc1ccc(S(=O)(=O)N(C)CC(=O)OCC(=O)N2CCCC2=O)cc1	none
Cc1cc(/C(N)=N/OC(=O)Nc2ccc(Cl)cc2)no1	MPTP block 57 | MPTP counter 82
CCCCCC[n+]1ccccc1/C=C/c1ccc(N(C)C)cc1	MPTP block 58 (no result: CSC inhib, Mdm2-MdmX inh, GRIN3A LBD mod, Beta cell apopt, SKKanGAS inh) | MPTP counter 103
O=C1C=C(C#Cc2ccc(Oc3ccccc3)cc2)C[C@@H](c2ccc(F)cc2)C1	none (no result: CSC inhib, Mdm2-MdmX inh, GRIN3A LBD mod, Beta cell apopt, SKKanGAS inh)
CC[n+]1ccc(/C=C/c2ccc(N(C)C)cc2)c2ccccc21	MPTP block 119 (no result: CSC inhib, Mdm2-MdmX inh, Beta cell apopt, SKKanGAS inh) | MPTP counter 68
O=[N+]([O-])c1ccc2[nH]c(=S)sc2c1	MPTP block 57 (no result: CSC inhib, Mdm2-MdmX inh, Beta cell apopt, SKKanGAS inh) | MPTP counter 77
O=C(NCCCCc1ccccc1)Nc1cccc(F)c1	MPTP block 56 | MPTP counter 96
CCCC(=O)NC(Nc1cc(C(F)(F)F)ccc1Cl)C(Cl)(Cl)Cl (centres undefined)	MPTP block 90 | MPTP counter 93
O=C(CSc1nc(-c2ccccc2)nn1C(=O)c1ccccc1)Nc1cccc([N+](=O)[O-])c1	GRIN3A LBD mod 13, MPTP block 50 (no result: Beta cell apopt) | MPTP counter 47
CCOC1=C2[C@@H](CN(S(=O)(=O)c3ccc(C)cc3)[C@H]2c2ccccc2Cl)[C@H]2C(=O)N(C(C)(C)C)C(=O)[C@H]2C1	none (no result: CSC inhib, Mdm2-MdmX inh, GRIN3A LBD mod, Beta cell apopt, SKKanGAS inh)
